Results published in PubChem BioAssay (NCATS).
Results filed as inconclusive are left out. Active and inactive are the calls of the source. Calls follow the shape of the dose curve; as a rule, active = well fitted cell-killing curve with a large enough effect; inconclusive = small, poorly fitted or top-dose-only effect, or effect the other way; inactive = no such curve, though single readings can be large or run the other way.

Experiment: Quantitative High-Throughput drug screen in 47 multiple myeloma cell lines against the NCATS MIPE library collection: MM1S_ATCC cell viability assay (AID 1918980); also: nearly all actives have a fitted effect of over 45% in size
Conditions: MM1S myeloma viability, CellTiter-Glo ATP luminescence, 48 h; series mostly up to 45.8 µM
Text: PI: Beverly A. Mock Ph.D.
Laboratory of Cancer Biology and Genetics,
Center for Cancer Research, National Cancer Institute,
National Institute of Health, Bethesda, Maryland
Drug resistance and disease progression are common in multiple myeloma (MM) patients, underscoring the need for new therapeutic combinations. […] We hypothesized that effective combinations would reduce MYC expression and enhance p16 activity. […] These preclinical data identify potentially useful drug combinations for evaluation in drug-resistant MM and reveal potential mechanisms of combined drug sensitivity.
Described herein is the primary MIPE qHTS used to cherrypick compounds. Validated compounds were then further tested for potential synergistic activiy.
[1] Peat TJ, Gaikwad SM, Dubois W, Gyabaah-Kessie N, Zhang S, Gorjifard S, Phyo Z, Andres M, Hughitt VK, Simpson RM, Miller MA, Girvin AT, Taylor A, Williams D, D'Antonio N, Zhang Y, Rajagopalan A, Flietner E, Wilson K, Zhang X, Shinn P, Klumpp-Thomas C, McKnight C, Itkin Z, Chen L, Kazandijian D, Zhang J, Michalowski AM, Simmons JK, Keats J, Thomas CJ, Mock BA. Drug combinations identified by high-throughput screening promote cell cycle transition and upregulate Smad pathways in myeloma. Cancer Lett. 2023 Aug 1;568:216284. doi: 10.1016/j.canlet.2023.216284. Epub 2023 Jun 24. PMID: 37356470; PMCID: PMC10408729.
SEQUENCE No. (e.g., 1, 2, 3, etc.); […] (e.g., Cells, Incubation, Reagent, etc.); VALUE and DESCRIPTION.
1; Cells; 5 uL; white, solid bottom 1536-well Greiner assay plate.
2; Compounds; 23 nL; Kalypsis pin tool (Wako USA) equipped with a 1536-well pin head to transfer to the assay plates.
3; Incubation; 48 hours; 37C incubation.
4; Reagent;5uL; CellTiter Glo (Promega).
5; Detector; 425V; Luminescence; Viewlux PerkinElmer.
NOTES (numbers refer to Sequence numbers above)
1. The cell-based screening methods employed in this study were like those previously published. Briefly, the corresponding myeloma cell lines were screened in 1,536-well plates with 500 cells, 5-uL per well for inhibition of cell viability (assessed by measuring ATP levels with CellTiterGlo).
2. NCATS MIPE 4.0 library of approved and investigational drugs were added using the Kalypsis pin tool. Wells treated with DMSO only for 100% viability and media only for 0% viability were used as controls.
3. The assay plates were covered and incubated for 48 hours in a 37C, 5% CO2 incubator with controlled humidity.
4. After 48 hours, CellTilter-GloTM luminescent substrate mix (Promega) reagent was added to the assay plate and plates we incubated for 5 min at room temperature.
5. Signal was measured as median relative luminescence units on a ViewLux (PerkinElmer) multiplate reader.
[1] Heske CM, Davis MI, Baumgart JT, Wilson K, Gormally MV, Chen L, Zhang X, Ceribelli M, Duveau DY, Guha R, Ferrer M, Arnaldez FI, Ji J, Tran HL, Zhang Y, Mendoza A, Helman LJ, Thomas CJ. Matrix Screen Identifies Synergistic Combination of PARP Inhibitors and Nicotinamide Phosphoribosyltransferase (NAMPT) Inhibitors in Ewing Sarcoma. Clin Cancer Res. 2017 Dec 1;23(23):7301-7311. doi: 10.1158/1078-0432.CCR-17-1121. Epub 2017 Sep 12. PMID: 28899971; PMCID: PMC6636827.
Potency is read from the fitted curve at half-maximal effect.

Row | SMILES | Potency
1 | CCN(CC)CCNC(=O)c1ccc2nc(-c3ccccc3)c(-c3ccc(CN4CCC(n5c(=O)[nH]c6ccccc65)CC4)cc3)nc2c1 | 8.33 µM (active)
2 | OCc1ccc(-c2ccc(-c3ccc(CO)s3)o2)s1 | 6.62 µM (active)
3 | N#CCNC(=O)c1ccc(-c2ccnc(Nc3ccc(N4CCOCC4)cc3)n2)cc1 | 18.7 µM (active)
4 | COc1cc2c(cc1-c1c(C)noc1C)ncc1[nH]c(=O)n([C@H](C)c3ccccn3)c12 | 2.64 µM (active)
5 | O=C(Nc1cn[nH]c1-c1nc2ccc(CN3CCOCC3)cc2[nH]1)NC1CC1 | 1.87 µM (active)
6 | O=C(O)c1ccc2c(c1)nc(Nc1cccc(Cl)c1)c1ccncc12 | 6.62 µM (active)
7 | C[C@@H]1COC(Nc2ccc3ncnc(Nc4ccc(OCc5nccs5)c(Cl)c4)c3c2)=N1 | 4.18 µM (active)
8 | Cc1cccc(C=NNc2cc(N3CCOCC3)nc(OCCc3ccccn3)n2)c1 | 16.6 µM (active)
9 | CC[C@H]1CN2CCc3cc(OC)c(OC)cc3[C@H]2C[C@@H]1C[C@@H]1NCCc2cc(OC)c(OC)cc21 | 0.0833 µM (active)
10 | CS(=O)(=O)c1ccc(-c2cnc(N)c(C(=O)Nc3ccccc3)n2)cc1 | 9.35 µM (active)
11 | Cc1[nH]nc2ccc(-c3cncc(OC[C@@H](N)Cc4ccccc4)c3)cc12 | 0.935 µM (active)
12 | CC(C)CC(=O)Nc1n[nH]c2c1CN(C(=O)C1CCN(C)CC1)C2(C)C | 0.0662 µM (active)
13 | CNC(=O)c1ccccc1Nc1nc(Nc2ccc(N3CCOCC3)cc2OC)ncc1Cl | 0.662 µM (active)
14 | Fc1cc(-c2cccc3ncc(-c4cnn(C5CCNCC5)c4)nc23)cc(F)c1CN1CCOCC1 | 20.9 µM (active)
15 | CC=C1NC(=O)[C@H]2CSSCCC=C[C@H](CC(=O)N[C@H](C(C)C)C(=O)N2)OC(=O)[C@H](C(C)C)NC1=O | 0.0332 µM (active)
16 | CC[C@H](CO)Nc1nc(NCc2ccccc2)c2ncn(C(C)C)c2n1 | 20.9 µM (active)
17 | O=C(CCCCCCNC(=O)c1cnc(N(c2ccccc2)c2ccccc2)nc1)NO | 6.62 µM (active)
18 | CC(C)[C@H](C(=O)Nc1ccc(C(=O)NO)cc1)c1ccccc1 | 0.662 µM (active)
19 | Cc1ccc(-c2ncn(-c3ccc(Nc4nccc(-c5cccc(N6CCOCC6)c5)n4)cc3)n2)cn1 | 0.148 µM (active)
20 | CC[C@@H]1C(=O)N(C)c2cnc(Nc3ccc(C(=O)NC4CCN(C)CC4)cc3OC)nc2N1C1CCCC1 | 4.18 µM (active)

Row | SMILES | Potency
21 | O=C(CCCCCCC(=O)Nc1ccc([C@H]2O[C@@H](CSc3nc(-c4ccccc4)c(-c4ccccc4)o3)C[C@@H](c3ccc(CO)cc3)O2)cc1)NO | 9.35 µM (active)
22 | CCOc1cc2ncc(C#N)c(Nc3ccc(F)c(Cl)c3)c2cc1NC(=O)C=CCN(C)C | 0.296 µM (active)
23 | Cc1nc(N)ncc1-c1nc(N2CCOCC2)c2sc(C(C)(C)O)cc2n1 | 0.743 µM (active)
24 | CC(C)c1nn(-c2c(Cl)cccc2Cl)c2nc(Cc3ccc(OCCO)cc3)[nH]c(=O)c12 | 0.0418 µM (active)
25 | COC(=O)Nc1ccc(-c2nc(N3CCOCC3)c3cnn(C4CCN(Cc5cccnc5)CC4)c3n2)cc1 | 0.118 µM (active)
26 | Cc1ccc(C(N)=O)cc1Nc1nccc(-c2cn(C(C)C)c3cnccc23)n1 | 7.43 µM (active)
27 | CCN1CCN(CC(=O)Nc2ccc(-c3cccc4c(=O)cc(N5CCOCC5)oc34)c3sc4ccccc4c23)CC1 | 7.43 µM (active)
28 | COCCOc1ccc2c(c1)ncn2-c1ccc2cccc(N3CCC(N)CC3)c2n1 | 3.72 µM (active)
29 | CN(C)CC=CC(=O)Nc1cc2c(Nc3ccc(F)c(Cl)c3)ncnc2cc1O[C@H]1CCOC1 | 5.9 µM (active)
30 | Nc1ccccc1NC(=O)c1ccc(CNc2nccc(-c3cccnc3)n2)cc1 | 0.935 µM (active)
31 | CC(=O)OCC(=O)[C@@]1(O)[C@H](C)C[C@H]2[C@@H]3C=C(C)C4=Cc5c(cnn5-c5ccccc5)C[C@]4(C)[C@@H]3[C@@H](O)C[C@@]21C | 0.0132 µM (active)
32 | Nc1nccc(Oc2ccc(NC(=O)c3c[nH]cc(-c4ccc(F)cc4)c3=O)cc2F)c1Cl | 1.18 µM (active)
33 | CNC(=O)c1nn(C)c2c1C(C)(C)Cc1cnc(Nc3ccc(N4CCN(C)CC4)cc3)nc1-2 | 1.66 µM (active)
34 | N#Cc1c(O)c2c(-c3ccc(-c4ccccc4O)cc3)csc2[nH]c1=O | 16.6 µM (active)
35 | CNC(=O)CN1CCC(Oc2cc3c(Nc4cccc(Cl)c4F)ncnc3cc2OC)CC1 | 0.0105 µM (active)
36 | Cc1cn2c(-c3cn[nH]c3)cnc2c(Nc2ccc(C(=O)N3CCNCC3)cc2F)n1 | 4.69 µM (active)
37 | CNC(=O)c1ccc(N2C(=S)N(c3cnc(C#N)c(C(F)(F)F)c3)C(=O)C23CCC3)cc1F | 0.132 µM (active)
38 | CCCCc1nc2cc(C=CC(=O)NO)ccc2n1CCN(CC)CC | 0.526 µM (active)
39 | CC1=C(CO)C(=O)O[C@@H]([C@@H](C)[C@H]2CC[C@H]3[C@@H]4C[C@H]5O[C@]56[C@@H](O)C=CC(=O)[C@]6(C)[C@@H]4CC[C@]23C)C1 | 0.148 µM (active)
40 | CC(NCc1ccc2c(c1)nc(NC(=O)c1ccc(-c3cn[nH]c3)s1)n2CC(C)(C)O)C(C)(C)C (stereo not given) | 0.332 µM (active)
